# From PubChem BioAssay (NCATS)
# Values joined by “and” are separate entries in the source; they are usually repeats but may differ in a detail not shown here. Identical values can stand only once. Inconclusive results are not listed. A number with no mark means an inactive call. Active and inactive are the calls of the source. The call rests on the fitted dose curve; in most records, active means well fitted inhibition curve with a large enough effect; inconclusive means small, poorly fitted or top-dose-only effect; inactive means flat fitted curve, though single readings scatter.
# Experiments:
# CRL-7250 = normal cell line; test: Cytotoxic Profiling of Annotated Libraries Using Quantitative High-Throughput Screening (AID 1296008); conditions: Five cell lines viability, CellTiter-Glo ATP luminescence, 48-72 h; max response: hits give low values; further: potency means the concentration at half of the fitted maximal effect; on max response: on the % scale 0 is the no-effect control and ±100 the full control effect
# Procedure, shortened: (§1)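 Compounds were pin-transferred onto cells and incubated 48 or 72 hr at 37 degree Celsius, 95% humidity. CellTiter-Glo was added, plates sat 10 min at room temperature, then ATP-coupled luminescence was imaged as the viability read-out.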
# HEK293 = test: as above; conditions: Five cell lines viability, CellTiter-Glo ATP luminescence, 48-72 h; max response: hits give low values
# Procedure, shortened: as §1
# HaCat = test: as above; conditions: Five cell lines viability, CellTiter-Glo ATP luminescence, 48-72 h; max response: hits give low values
# Procedure, shortened: as §1
# NIH3T3 = test: as above; conditions: Five cell lines viability, CellTiter-Glo ATP luminescence, 48-72 h; max response: hits give low values
# Procedure, shortened: as §1
# MCC-13 = test: qHTS assay to identify novel small-molecules to repurpose for Merkel cell carcinoma treatment (AID 1296009); conditions: MCC and control cell lines, CellTiter-Glo viability, 72 h; series mostly up to 46 µM; further: potency means the concentration at half of the fitted maximal effect
# Procedure, shortened: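 Viability readout: ATP luminescence (CellTiter-Glo) after 72 hr drug exposure at 37 degree celsius. Dose-response format was 8 points for NPC and 11 points for MIPE; data normalized to in-plate controls.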
# KB-3-1 = test: Cytotoxic Profiling of Annotated Libraries Using Quantitative High-Throughput Screening (AID 1296008); conditions: Five cell lines viability, CellTiter-Glo ATP luminescence, 48-72 h; max response: hits give low values; further: potency means the concentration at half of the fitted maximal effect; on max response: on the % scale 0 is the no-effect control and ±100 the full control effect
# Procedure, shortened: as §1
# TAB165 = test: qHTS profiling for inhibitors of Plasmodium falciparum proliferation (AID 504749);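 further: 0% = DMSO vehicle and full inhibition = artemisinin control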; conditions: P. falciparum in erythrocytes, SYBR Green DNA, 72 h; series mostly up to 28.7 µM
# Procedure, shortened: (§2)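 Quantitative HTS: compounds pinned into medium, infected erythrocytes added (0.3% parasitemia, 2.5% hematocrit), 72 h culture at 37 C under 5% CO2. Saponin/Triton lysis with SYBR Green I, overnight RT, then fluorescence read.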
# W2 = test: as above; conditions: P. falciparum in erythrocytes, SYBR Green DNA, 72 h; series mostly up to 28.7 µM
# Procedure, shortened: as §2
# Further: nearly all actives have a fitted effect of over 60% in size.
compound,measurement,setting,value
Cc1cnc(Nc2ccc(N3CCN(C)CC3)cc2)nc1Nc1cccc(S(=O)(=O)NC(C)(C)C)c1,Potency,CRL-7250,1480 nM (active)
same,Potency,HEK293,4.69 µM (active)
same,Potency,HaCat,296 nM (active)
same,Potency,NIH3T3,4.18 µM (active)
same,Potency,MCC-13,16.6 µM (active)
CNC(=O)Nc1ccc(-c2nc(N3CC4CCC(C3)O4)c3cnn(C4CCC5(CC4)OCCO5)c3n2)cc1,Potency,CRL-7250,4.7 nM (active)
same,Potency,HEK293,0.0066 µM (active)
same,max response,HaCat,-19.6%
same,Potency,NIH3T3,0.0526 µM (active)
C[C@H](CCC(=O)O)[C@H]1CCC2C3C[C@H](O)[C@@H]4C[C@H](O)CC[C@]4(C)C3CC[C@@]21C (some centres not stated),max response,CRL-7250,3.11%
same,max response,HEK293,4.87%
same,max response,HaCat,-16.1%
same,max response,KB-3-1,6.35%
same,outcome,NIH3T3,inactive
same,Potency,MCC-13,inactive
Oc1ccc([C@@H]2Oc3ccc(O)cc3[C@@H]3CCC[C@@H]32)cc1,max response,CRL-7250,-17% and -0.0013%
same,Potency,HEK293,11.8 µM (active)
same,Potency,KB-3-1,14.8 µM (active)
CCC(C=C[C@@H]1OC(=O)C=C[C@H]1C)=C[C@H](C)CC=CC(C)=C[C@@H](C)C(=O)[C@@H](C)[C@H](O)[C@@H](C)CC(C)=CC(=O)O,Potency,CRL-7250,55.3 nM (active)
same,Potency,HEK293,0.0175 µM (active)
same,Potency,HaCat,110 nM (active)
same,Potency,NIH3T3,0.124 µM (active)
same,Potency,MCC-13,0.0984 µM (active)
Cn1c(Nc2ccc(C(F)(F)F)cc2)nc2cc(Oc3ccnc(-c4ncc(C(F)(F)F)[nH]4)c3)ccc21,Potency,CRL-7250,372 nM (active)
same,Potency,HEK293,26.4 µM (active)
same,Potency,KB-3-1,11.8 µM (active)
CC(C=CC(=O)NO)=C[C@@H](C)C(=O)c1ccc(N(C)C)cc1,Potency,CRL-7250,5260 nM (active)
same,Potency,HEK293,1.05 µM (active)
same,Potency,HaCat,2960 nM (active)
same,Potency,KB-3-1,1.18 µM (active)
same,Potency,NIH3T3,1.48 µM (active)
same,Potency,MCC-13,8.33 µM (active)
Cn1cnc2c(F)c(Nc3ccc(Br)cc3F)c(C(=O)NOCCO)cc21,Potency,CRL-7250,23.5 µM (active) and 7.31 µM (active)
same,max response,HEK293,-7.34%
same,max response,KB-3-1,-0.774% and -5.49%
Cn1cc(CNCC2CCN(c3ncc(C(=O)NO)cn3)CC2)c2ccccc21,Potency,CRL-7250,332 nM (active)
same,Potency,HEK293,0.187 µM (active)
same,Potency,HaCat,662 nM (active)
same,Potency,KB-3-1,0.132 µM (active)
same,Potency,NIH3T3,0.526 µM (active)
same,Potency,MCC-13,0.833 µM (active)
O=C(O)C=Cc1ccc(Cn2ccnc2)cc1,max response,CRL-7250,3.43%
same,max response,HEK293,-2.77%
same,max response,HaCat,-0.523%
same,outcome,KB-3-1,inactive
same,max response,NIH3T3,-0.597%
same,Potency,MCC-13,inactive
O=C(O)C[C@H](O)C[C@H](O)C=Cc1c(C2CC2)nc2ccccc2c1-c1ccc(F)cc1,Potency,CRL-7250,662 nM (active)
same,Potency,HEK293,9.35 µM (active)
same,Potency,HaCat,4690 nM (active)
same,Potency,NIH3T3,20.9 µM (active)
same,Potency,MCC-13,5.9 µM (active)
CC1=C(C(=O)Nc2cc3cn[nH]c3cc2F)C(c2ccc(Cl)cc2F)N=C(c2ccnc(Cl)c2)N1 (configuration not stated),max response,CRL-7250,-26.3%
same,Potency,HEK293,13.2 µM (active)
same,max response,HaCat,-46.1%
same,Potency,NIH3T3,11.8 µM (active)
CCOc1cc2ncc(C#N)c(Nc3ccc(OCc4ccccn4)c(Cl)c3)c2cc1NC(=O)C=CCN(C)C,Potency,CRL-7250,1050 nM (active)
same,Potency,HEK293,3.32 µM (active)
same,Potency,HaCat,5.3 nM (active)
same,max response,KB-3-1,-18.5%
same,Potency,MCC-13,inactive
COc1cc2ncnc(Nc3cccc(Br)c3)c2cc1OC,max response,CRL-7250,-23.5%
same,max response,HEK293,-29.7%
same,outcome,KB-3-1,inactive
same,max response,NIH3T3,-22%
O=C(O)C(=O)Nc1cccc(C2=NN=N[N]2)c1,outcome,CRL-7250,inactive
same,max response,HEK293,-1.4%
same,max response,HaCat,-4.6%
same,max response,KB-3-1,7.57%
same,max response,NIH3T3,-1.86%
same,Potency,MCC-13,inactive
COc1cccc2c1C(=O)c1c(O)c3c(c(O)c1C2=O)C[C@@](O)(C(=O)CO)C[C@H]3O[C@H]1C[C@H](N)[C@H](O)[C@H](C)O1,Potency,CRL-7250,418 nM (active)
same,Potency,HEK293,0.059 µM (active)
same,Potency,HaCat,264 nM (active)
same,Potency,KB-3-1,0.526 µM (active)
same,Potency,MCC-13,2.64 µM (active)
Cc1ccc2nc(NCCN)c3ncc(C)n3c2c1,Potency,CRL-7250,16600 nM (active)
same,Potency,HEK293,4.18 µM (active)
same,Potency,KB-3-1,3.32 µM (active)
Cc1cc(Nc2ncc3c(n2)N(C)C(=O)N(c2cc(NC(=O)c4cccc(C(F)(F)F)c4)ccc2C)C3)n(C)n1,Potency,CRL-7250,469 nM (active)
same,Potency,HEK293,0.418 µM (active)
same,Potency,HaCat,833 nM (active)
same,Potency,NIH3T3,1.32 µM (active)
same,Potency,MCC-13,2.09 µM (active)
C[C@H](NCc1ccc2c(c1)nc(NC(=O)c1ccc(-c3cn[nH]c3)s1)n2CCc1ccccc1)C(C)(C)C,Potency,CRL-7250,1870 nM (active)
same,Potency,HEK293,0.935 µM (active)
same,Potency,HaCat,2960 nM (active)
same,Potency,KB-3-1,1.05 µM (active)
same,Potency,NIH3T3,2.64 µM (active)
same,Potency,MCC-13,10.5 µM (active)
C=CC(=O)Nc1cccc(Nc2nc(NC3CCC(N(C)C)CC3)nc3c2ncn3C(C)C)c1 (configuration not stated),Potency,CRL-7250,590 nM (active)
same,Potency,HEK293,1.32 µM (active)
same,Potency,HaCat,7430 nM (active)
same,Potency,NIH3T3,14.8 µM (active)
NC(=O)c1ncn([C@@H]2O[C@H](CO)[C@@H](O)[C@@H]2O)c1O,max response,CRL-7250,-0.101%
same,max response,HEK293,1.7%
same,max response,HaCat,4.1%
same,max response,KB-3-1,6.36%
same,Potency,MCC-13,inactive
OCC(O)C(O)C(O)CO (configuration not stated),Potency,TAB165,inactive
same,Potency,W2,inactive
same,max response,CRL-7250,-10.5%
same,max response,HEK293,-3.06%
same,max response,HaCat,-1.15%
same,max response,KB-3-1,-4.24%
same,max response,NIH3T3,2.68%
same,Potency,MCC-13,inactive
